Conditions in all cases: modulator concentration 10 µM
Experiment [1] has as its system RAW-Dual (murine macrophage reporter line). The experiment is described as follows: NF-kB reporter (SEAP) activity fold change vs agonist alone; higher = enhanced NF-kB activity. A digest of the protocol: (§1)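 RAW-Dual murine macrophage reporter cells were plated at 50 000 per well in 384-well plates, pin-transferred compound to 10 μM final, and pre-incubated for 1 hour at 37 °C before a PRR agonist was added and the cells incubated overnight. NF-κB activity was read from supernatant SEAP with QUANTI-Blue at 620 nm absorbance, and IRF activity from Lucia luciferase with QUANTI-Luc by luminescence. Each signal was expressed as fold change by dividing by the mean agonist-only control on the same plate. Two replicate plates were averaged, with errors obtained by propagation.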

Experiment [2] has the same test system. The experiment is described as follows: IRF reporter (Lucia luciferase) activity fold change vs agonist alone; higher = enhanced IRF activity. The method in brief: as §1
Experiment [3] has the same test system. The experiment in a line: viability score (confluency relative to resting cells, overnight) (fraction); higher = more viable, active = viable (0.7 or more). The method in brief: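 RAW-Dual macrophages in 384-well plates were treated overnight with compound at 10 μM final. IncuCyte imaging recorded confluency, and IncuCyte software built two confluency masks across every imaged well. The viability score expresses confluency relative to resting cells and was judged against a cutoff, which a compound met only if both masks exceeded 70% of resting cells.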

The mark [4] stands for this setting: agonist: CpG ODN 1826 0.5 ug/mL.

± gives the standard deviation.

In the case of `O=C(NC(=S)Nc1ccc2[nH]c(=O)[nH]c2c1)c1ccc(F)cc1`, the NF-kB reporter is 0.943 ± 0.095 in experiment [1] (setting [4]), 1.03 ± 0.066 in experiment [1] (agonist: LPS 0.1 ug/mL) and 0.933 ± 0.064 in experiment [1] (agonist: MPLA […]). Besides, the IRF reporter in experiment [2] (agonist: 3'3'-cGAMP 10 ug/mL) stood at 0.927 ± 0.032; in experiment [2] (agonist: LPS 0.1 ug/mL) it was 1.26 ± 0.13; in experiment [2] (agonist: MPLA […]) it was 1.05 ± 0.16. Besides, the viability score in experiment [3] was 1.01 (active).
`Cl.Cl.OCCN1CCN(CC/C=C2/c3ccccc3Sc3ccc(C(F)(F)F)cc32)CC1`: the NF-kB reporter in experiment [1] (setting [4]) turned out to be 1.01 ± 0.046; in experiment [1] (agonist: LPS 0.1 ug/mL), 1.03 ± 0.13; in experiment [1] (agonist: MPLA […]) it was 1.04 ± 0.1. In addition, the IRF reporter in experiment [2] (agonist: 3'3'-cGAMP 10 ug/mL) came to 0.959 ± 0.058; in experiment [2] (agonist: LPS 0.1 ug/mL), 1.13 ± 0.23; in experiment [2] (agonist: MPLA […]), 1.22 ± 0.28. The viability score in experiment [3] is 1.02 (active).
Consider `COC(=O)C1=C(C)NC(C)=C(C(=O)OC)C1c1c(F)cccc1Cl`, for which the results for the NF-kB reporter in experiment [1] (setting [4]), in experiment [1] (agonist: LPS 0.1 ug/mL) and in experiment [1] (agonist: MPLA […]) were 0.828 ± 0.067, 1.27 ± 0.072 and 1.42 ± 0.092, respectively. Besides, the IRF reporter in experiment [2] (agonist: 3'3'-cGAMP 10 ug/mL) is 1.1 ± 0.04; in experiment [2] (agonist: LPS 0.1 ug/mL), 1.17 ± 0.11; in experiment [2] (agonist: MPLA […]), 1.2 ± 0.23. Besides, the viability score in experiment [3] was 0.979 (active).
On to `Cl.O=C1NCC2(CCN(CCc3ccccc3)CC2)O1`, for which the NF-kB reporter in experiment [1] (setting [4]) worked out at 0.582 ± 0.028; in experiment [1] (agonist: LPS 0.1 ug/mL), 0.641 ± 0.054; in experiment [1] (agonist: MPLA […]), 0.798 ± 0.082. Also, the IRF reporter was determined as 0.672 ± 0.042 in experiment [2] (agonist: 3'3'-cGAMP 10 ug/mL), 1.54 ± 0.26 in experiment [2] (agonist: LPS 0.1 ug/mL) and 1.78 ± 0.51 in experiment [2] (agonist: MPLA […]). For the same molecule, the viability score in experiment [3] is 0.816 (active).
For the molecule `CNC(=O)c1ccc(Nc2ncc(C(F)(F)F)c(NCc3nccnc3N(C)S(C)(=O)=O)n2)cc1`, the NF-kB reporter amounted to 1.25 ± 0.37 in experiment [1] (setting [4]), 0.169 ± 0.013 in experiment [1] (agonist: LPS 0.1 ug/mL) and 2.19 ± 0.34 in experiment [1] (agonist: MPLA […]). The IRF reporter in experiment [2] (agonist: 3'3'-cGAMP 10 ug/mL) came to 0.0196 ± 0.0024; in experiment [2] (agonist: LPS 0.1 ug/mL), 0.0319 ± 0.0037; in experiment [2] (agonist: MPLA […]), 0.0361 ± 0.006. Besides, in experiment [3], the viability score was 0.749 (active).
Consider `O=C(NC1CC2CCC1C2)c1ccccc1` (stereo unspecified), for which the values for the NF-kB reporter in experiment [1] (setting [4]), in experiment [1] (agonist: LPS 0.1 ug/mL) and in experiment [1] (agonist: MPLA […]) were 0.907 ± 0.09, 0.994 ± 0.081 and 0.972 ± 0.046, respectively. For the same molecule, the IRF reporter in experiment [2] (agonist: 3'3'-cGAMP 10 ug/mL) came to 1.02 ± 0.11; in experiment [2] (agonist: LPS 0.1 ug/mL), 1.01 ± 0.13; in experiment [2] (agonist: MPLA […]) it was 0.869 ± 0.15. Further, the viability score in experiment [3] was 0.995 (active).
As for `O=C(Cn1cnc([N+](=O)[O-])n1)Nc1cc(Oc2cccc(C(F)(F)F)c2)cc([N+](=O)[O-])c1`, the NF-kB reporter in experiment [1] (setting [4]) was found to be 0.529 ± 0.043; in experiment [1] (agonist: LPS 0.1 ug/mL), 0.806 ± 0.097; in experiment [1] (agonist: MPLA […]), 0.406 ± 0.043. Besides, the values for the IRF reporter in experiment [2] (agonist: 3'3'-cGAMP 10 ug/mL), in experiment [2] (agonist: LPS 0.1 ug/mL) and in experiment [2] (agonist: MPLA […]) were 0.902 ± 0.022, 1.6 ± 0.14 and 1.51 ± 0.21, respectively. Besides, the viability score in experiment [3] was 0.995 (active).
Turning to `O=[N+]([O-])c1ccc(-n2cccc2C=NNc2nc(N3CCCCC3)nc(N3CCCCC3)n2)cc1`, the NF-kB reporter in experiment [1] (setting [4]) was determined as 0.994 ± 0.087; in experiment [1] (agonist: LPS 0.1 ug/mL), 1.01 ± 0.12; in experiment [1] (agonist: MPLA […]), 0.926 ± 0.054. In addition, the IRF reporter in experiment [2] (agonist: 3'3'-cGAMP 10 ug/mL) came out at 0.907 ± 0.039; in experiment [2] (agonist: LPS 0.1 ug/mL) it was 1.38 ± 0.12; in experiment [2] (agonist: MPLA […]), 1.05 ± 0.1. Moreover, the viability score in experiment [3] is 1 (active).
For `COc1ccccc1N1CCN(c2ncnc3c2cnn3-c2cc(C)cc(C)c2)CC1`, the NF-kB reporter was 1.2 ± 0.067 in experiment [1] (setting [4]), 1.16 ± 0.1 in experiment [1] (agonist: LPS 0.1 ug/mL) and 1.19 ± 0.042 in experiment [1] (agonist: MPLA […]). Further, the IRF reporter in experiment [2] (agonist: 3'3'-cGAMP 10 ug/mL) was 1.01 ± 0.049; in experiment [2] (agonist: LPS 0.1 ug/mL), 1.05 ± 0.098; in experiment [2] (agonist: MPLA […]), 1.08 ± 0.16. Further, the viability score in experiment [3] was 0.997 (active).
As to `CN1CCN(CCCN2c3ccccc3Sc3ccc(Cl)cc32)CC1` [Prestw-399], the NF-kB reporter in experiment [1] (setting [4]) was found to be 0.442 ± 0.026; in experiment [1] (agonist: LPS 0.1 ug/mL), 0.845 ± 0.073; in experiment [1] (agonist: MPLA […]) it was 1.73 ± 0.048. Further, the results for the IRF reporter in experiment [2] (agonist: 3'3'-cGAMP 10 ug/mL), in experiment [2] (agonist: LPS 0.1 ug/mL) and in experiment [2] (agonist: MPLA […]) were 1.23 ± 0.051, 1.1 ± 0.085 and 1.46 ± 0.15, respectively. In experiment [3], the viability score is 0.114 (inactive).
For the molecule `CC(C)c1nc(CN(C)C(=O)N[C@H](C(=O)N[C@@H](Cc2ccccc2)C[C@H](O)[C@H](Cc2ccccc2)NC(=O)OCc2cncs2)C(C)C)cs1`, the NF-kB reporter was 0.57 ± 0.047 in experiment [1] (setting [4]), 0.468 ± 0.036 in experiment [1] (agonist: LPS 0.1 ug/mL) and 0.8 ± 0.053 in experiment [1] (agonist: MPLA […]). The IRF reporter was determined as 1.04 ± 0.14 in experiment [2] (agonist: 3'3'-cGAMP 10 ug/mL), 0.993 ± 0.049 in experiment [2] (agonist: LPS 0.1 ug/mL) and 0.92 ± 0.096 in experiment [2] (agonist: MPLA […]). In experiment [3], the viability score is 1 (active).
In the case of `COc1ccc(C(=O)Nc2nc(C)c(C)s2)cc1OC`, the NF-kB reporter in experiment [1] (setting [4]) stood at 0.904 ± 0.093; in experiment [1] (agonist: LPS 0.1 ug/mL), 1.02 ± 0.056; in experiment [1] (agonist: MPLA […]), 0.994 ± 0.064. Further, the IRF reporter in experiment [2] (agonist: 3'3'-cGAMP 10 ug/mL) stood at 0.981 ± 0.024; in experiment [2] (agonist: LPS 0.1 ug/mL), 1.55 ± 0.26; in experiment [2] (agonist: MPLA […]), 1.16 ± 0.27. In addition, the viability score in experiment [3] was 1.01 (active).
Turning to `O=C(Oc1ccc2oc(=O)sc2c1)c1ccccc1`, the figures for the NF-kB reporter in experiment [1] (setting [4]), in experiment [1] (agonist: LPS 0.1 ug/mL) and in experiment [1] (agonist: MPLA […]) were 0.969 ± 0.2, 0.917 ± 0.091 and 0.862 ± 0.1, respectively. Moreover, the IRF reporter in experiment [2] (agonist: 3'3'-cGAMP 10 ug/mL) worked out at 0.325 ± 0.017; in experiment [2] (agonist: LPS 0.1 ug/mL), 1.26 ± 0.13; in experiment [2] (agonist: MPLA […]) it was 1.36 ± 0.22. For the same molecule, in experiment [3], the viability score is 0.632 (inactive).

For the origin of these results see the supplement of paper PMC10646978.
